# Assay results reported in PubChem BioAssay AID2284330 (EPA ToxCast).
# Results filed as inconclusive are left out. Active and inactive are the calls of the source. The calls were made as follows: active = hit-call score of the fitted dose curve at least 0.9, where 1 is the maximum; inconclusive = response in the unintended direction; inactive = score below 0.9.
# Test system: frog Glucocorticoid Receptor (GR), gene 397897
# Test: ATG_frGR_EcoTox2: Attagene TRANS-FACTORIAL EcoTox-2 HepG2 Assay for frog Glucocorticoid Receptor (GR)
# Method: ATG_EcoTox2 is a cell-based, multiplexed assay created by modifying the existing Attagene TRANS-FACTORIAL system to include a panel of nuclear receptors from some or all the following species: human (Homo sapiens), african clawed frog (Xenopus laevis), rainbow trout (Oncorhynchus mykiss), japanese medaka (Oryzias latipes), and zebrafish (Danio rerio). The ECOTOX2-FACTORIAL format uses HepG2, a human liver cell line, with measurements taken at 24 hours after chemical dosing in a 24-well plate. ATG_frGR_EcoTox2 is one of 29 assay components calculated in the ATG_EcoTox2 assay. It is designed to make measurements of mRNA induction, a form of inducible reporter, as detected with fluorescence intensity signals by Reverse transcription polymerase chain reaction (RT-PCR) and Capillary electrophoresis technology.The assay endpoint ATG_frGR_EcoTox2 was analyzed in the positive analysis fitting direction relative to DMSO as the negative control and baseline of activity. Using a type of inducible reporter, measures of mRNA for gain-of-signal activity can be used to understand the reporter gene at the transcription factor-level as they relate to the gene for glucocorticoid receptor. Furthermore, this assay endpoint can be referred to as a primary readout, because this assay has produced multiple assay endpoints where this one serves a reporter gene function. […]
# Human liver HepG2 cells are transiently transfected with multiple reporter transcription units (MRTUs) in 6-well plates using FuGene 6 reagent (Roche; 3 ml FuGene/1 mg DNA). […] A major difference between the CIS and TRANS system is that in CIS activities of endogenous TFs are measured, whereas the TRANS assay evaluates changes in activities of exogenous, chimeric NR-Gal4 proteins. […] The fragments were purified using Qiaquick PCR columns (Qiagen), analyzed on an ABI 3130xL genetic analyzer (Applied Biosystems) with peak positions identified by using a set of X-rhodamine (ROX)-labeled MapMarker1000 molecular weight standards (BioVentures). […]
row,SMILES,outcome
1,O=P(Oc1ccccc1)(Oc1ccccc1)Oc1ccccc1,inactive
2,CCCCOCN(C(=O)CCl)c1c(CC)cccc1CC,inactive
3,O=S(=O)(O)C(F)(F)C(F)(F)C(F)(F)C(F)(F)C(F)(F)C(F)(F)F,inactive
